Results taken from PubChem BioAssay.

assay: anti-His antibody binders, primary screen, artefact control for SMM control protein annotation, biochemical, small-molecule microarray, 635 nm fluorescence (AID 1128); settings: anti-His Alexa647 antibody binding, higher = more signal;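 note: score merges feature fluorescence with signal-to-noise for each printed compound spot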

| SMILES | composite z-score |
| --- | --- |
| CCCCN1CC=CC23O[C@@H]4C=CCOC(=O)[C@@H]4[C@H]2C(=O)N(CCO)[C@@H]3C1=O (stereo not given in full) | -0.211 |
| C=CC[C@@]12N=C(c3ccc(OCCCO)cc3)O[C@@H]1c1ccccc1N(Cc1ccccc1)C2=O | 2.52 |
| COCCOC(=O)N1C(=O)[C@@]2(c3cc(C#CCC(C(=O)OC)C(=O)OC)ccc31)[C@H](C(N)=O)[C@H]1C(=O)O[C@H](c3ccccc3)[C@H](c3ccccc3)N1[C@@H]2c1ccc(OCCO)cc1 | 1.37 |
| CCOC(=O)C1=C(C(=O)OCC)N(S(=O)(=O)CC[Si](C)(C)C)[C@H](c2ccccc2)CC1 | 0.171 |
| COC(=O)C1=CC(CCCO)=CC(c2ccc(CN3CCCC3)cc2)N(Cc2sc3ccccc3c2Cl)C=C1C(=O)OC (stereo not given) | 3.17 |
| C=CCNC(=O)[C@@H]1[C@H]2C(=O)O[C@H](c3ccccc3)[C@H](c3ccccc3)N2[C@H](c2ccc(O)cc2)[C@@]12C(=O)Nc1ccc(C#CC3(O)CCCCCC3)cc12 | 0.906 |
| NC(=O)NCC#Cc1ccc2c(c1)[C@]1(C(=O)N2)[C@H](C(=O)Nc2nc3ccccc3s2)[C@H]2C(=O)O[C@H](c3ccccc3)[C@H](c3ccccc3)N2[C@@H]1c1ccc(OCCO)cc1 | -0.497 |
| COCCOC(=O)N1C(=O)[C@@]2(c3cc(C#CC4(O)CCCCCC4)ccc31)[C@H](c1ccccc1OCCO)N1[C@H](c3ccccc3)[C@H](c3ccccc3)OC(=O)[C@H]1[C@@H]2C(=O)N1CCCCCCC1 | 0.663 |
| COCCOC(=O)N1C(=O)[C@@]2(c3cc(C#CCCO)ccc31)[C@H](C(=O)N1CCc3cc(OC)c(OC)cc3C1)[C@H]1C(=O)O[C@H](c3ccccc3)[C@H](c3ccccc3)N1[C@@H]2c1ccccc1OCCO | 0.362 |
| [N-]=[N+]=NCc1ccccc1[C@H]1OC(c2ccc(OCCCO)cc2)=N[C@@]1(Cc1ccccc1)C(=O)N1CCOCC1 | 1.44 |
| C=CCOC(=O)[C@H]1[C@@H]2C(=O)O[C@@H](c3ccccc3)[C@@H](c3ccccc3)N2[C@@H](c2ccc(OCCOC(=O)[C@@H]3C[C@@H]4C(=O)N[C@@H](CC(C)C)C(=O)N4[C@@H]3c3ccc(O)cc3)cc2)[C@]12C(=O)Nc1ccc(I)cc12 | 0.785 |
| COCCOC(=O)N1C(=O)[C@@]2(c3cc(C#CCC(C(=O)OC)C(=O)OC)ccc31)[C@H](C(=O)N1CCc3cc(OC)c(OC)cc3C1)[C@H]1C(=O)O[C@H](c3ccccc3)[C@H](c3ccccc3)N1[C@@H]2c1ccc(O)cc1 | 1.82 |
| O=C1c2ccccc2[C@@]2(Cc3ccccc3N(Cc3ccccc3)C2=O)[C@H](c2ccc(CO)cc2)N1Cc1ccccc1 | -1.16 |
| CN(C)CCCC[C@@H]1NC(=O)[C@@H]2C[C@H](C(=O)NCCCCCCNC(=O)CS)[C@H](c3cccc(OCCO)c3)N2C1=O | 1.5 |
| CCCC[C@H]1OB(O)C[C@H]2C1=C(COC)C[C@H]1C(=O)C=CC(=O)[C@H]12 | 0.51 |
| C=C(/C(=C/C[C@@H](OC(C)=O)c1ccccc1OCCO)c1cc(C(=O)OC)ccc1OC)C(C)C | 1.37 |
| C=C(CCCC)/C(=C/C[C@H](OC(C)=O)c1cccc(OCCO)c1)c1cc(C(=O)OC)ccc1OC | -0.799 |
| CN(C)CCCC[C@@H]1NC(=O)[C@@H]2C[C@H](C(=O)NCc3ccc(F)cc3)[C@H](c3ccc(O)cc3)N2C1=O | 0.0971 |

| SMILES | composite z-score |
| --- | --- |
| C=CCNC(=O)[C@@H]1[C@H]2C(=O)O[C@H](c3ccccc3)[C@H](c3ccccc3)N2[C@H](c2ccccc2OCCO)[C@@]12C(=O)N(C(=O)OCCOC)c1ccc(C#CCCO)cc12 | 1.91 |
| C=CCC(OC(C)=O)[C@@H]1[C@@H](N(Cc2cc3ccccc3o2)C(=O)c2ccc(-c3ccccc3)cc2)c2cc(OCCCO)ccc2N1C(=O)c1ccc2ccccc2n1 (stereo not given in full) | -0.492 |
| COc1ccc(C#Cc2ccc3c(c2)[C@]2(C(=O)N3)[C@H](C(=O)Nc3nc4ccccc4s3)[C@H]3C(=O)O[C@H](c4ccccc4)[C@H](c4ccccc4)N3[C@@H]2c2ccc(OCCO)cc2)cc1 | 1.11 |
| C=CCC(OC(C)=O)[C@@H]1[C@@H](N(Cc2cc3ccccc3o2)C(=O)Cc2ccc(OC)cc2)c2cc(OCCCO)ccc2N1C(=O)Cc1ccc(OC)cc1 (stereo not given in full) | 0.69 |
| COCCOC(=O)N1C(=O)[C@@]2(c3cc(C#CC4(O)CCCCCC4)ccc31)[C@H](C(=O)NC[C@H](O)c1ccccc1)[C@H]1C(=O)O[C@H](c3ccccc3)[C@H](c3ccccc3)N1[C@@H]2c1ccc(O)cc1 | 1.39 |
| Cc1c(NC(=O)/C(C#N)=C/c2ccc(Cl)cc2)c(=O)n(-c2ccccc2)n1C | 0.753 |
| CCCC=C(CCC)[C@@H](NS(=O)(=O)c1ccc(Cl)cc1)c1ccccc1 | 1.12 |
| CN(C)CCCNC(=O)[C@@]1(Cc2ccccc2I)c2ccccc2C(=O)N(Cc2ccccc2)[C@H]1c1ccc(CO)cc1 | 1.88 |
| CCOC(=O)C[C@H]1[C@H](OC(=O)c2ccc(-c3ccccc3)cc2)[C@@H](NC(=O)c2ccc3ccccc3c2)c2cc(OCCCO)ccc2N1C(=O)c1ccccc1 | 0.137 |
| C=C(CCCC)C(=O)CC[C@H](OC(=O)c1cccnc1)c1ccc(CO)o1 | 3.27 |
| COc1ccc(C#Cc2ccc3c(c2)[C@]2(C(=O)N3)[C@H](c3ccc(OCCO)cc3)N3[C@H](c4ccccc4)[C@H](c4ccccc4)OC(=O)[C@H]3[C@@H]2C(=O)O)cc1 | 0.406 |
| COC(=O)[C@@]1(Cc2ccc(F)cc2)[C@H]2c3cc(C(=O)N(C)C)n(CCN4CCOCC4)c3C[C@H]2CN1C(=O)c1ccccc1 | 1.65 |
| CCCC[C@@H]1C[C@H]1[C@@H](NC(=O)c1ccc(C(F)(F)F)cc1)c1ccc(C(=O)OC)cc1 | 1.21 |
| COC(=O)[C@@]1(Cc2ccccc2)[C@@H]2[C@@H](CC(=O)[C@H]2CC(=O)C(=O)N(C)C)CN1C(=O)c1ccccc1 | 1.33 |
| COC(=O)[C@@]1(Cc2ccc(OC)cc2)[C@H]2c3cc(C(=O)N4CCCC4)n(CCc4ccc(OC)c(Br)c4)c3C[C@H]2CN1C(=O)c1ccccc1 | 1.66 |
| O=C1NC(=O)C2C1C=CC(C(O)c1cccc(O)c1)N2Nc1ccc(Cl)cc1Cl (stereo not given) | 0.33 |
| C=C(COC)C(=O)CC[C@@H](OC(C)=O)c1ccc(OCCO)cc1 | 0.476 |
